Among all 330,000 compounds or so, about 650 (0.2%) were called active. The list comes from a sample in which actives are over-represented; it also holds similar structures and randomly drawn compounds. A number with no mark means an inactive call. Rule as the data show it: active = inhibition above about 50%; inactive = the rest.

The target in this assay is Integrin alpha-4 (Homo sapiens) (UniProt P13612). Briefly: inhibition in human VLA-4 binding assay, primary screen, VLA-4 allosteric modulator project, MLPCN library, flow cytometry, VLA-4 expressing cells (AID 2557). The settings on record: ligand binding flow cytometry, hits give high values, about 7 µM as worked out from the volumes in the protocol. In general terms: In flow cytometry, cells or beads pass a laser one at a time.
Chain of Integrin alpha-4 (Homo sapiens) (P13612 whole entry, looked up): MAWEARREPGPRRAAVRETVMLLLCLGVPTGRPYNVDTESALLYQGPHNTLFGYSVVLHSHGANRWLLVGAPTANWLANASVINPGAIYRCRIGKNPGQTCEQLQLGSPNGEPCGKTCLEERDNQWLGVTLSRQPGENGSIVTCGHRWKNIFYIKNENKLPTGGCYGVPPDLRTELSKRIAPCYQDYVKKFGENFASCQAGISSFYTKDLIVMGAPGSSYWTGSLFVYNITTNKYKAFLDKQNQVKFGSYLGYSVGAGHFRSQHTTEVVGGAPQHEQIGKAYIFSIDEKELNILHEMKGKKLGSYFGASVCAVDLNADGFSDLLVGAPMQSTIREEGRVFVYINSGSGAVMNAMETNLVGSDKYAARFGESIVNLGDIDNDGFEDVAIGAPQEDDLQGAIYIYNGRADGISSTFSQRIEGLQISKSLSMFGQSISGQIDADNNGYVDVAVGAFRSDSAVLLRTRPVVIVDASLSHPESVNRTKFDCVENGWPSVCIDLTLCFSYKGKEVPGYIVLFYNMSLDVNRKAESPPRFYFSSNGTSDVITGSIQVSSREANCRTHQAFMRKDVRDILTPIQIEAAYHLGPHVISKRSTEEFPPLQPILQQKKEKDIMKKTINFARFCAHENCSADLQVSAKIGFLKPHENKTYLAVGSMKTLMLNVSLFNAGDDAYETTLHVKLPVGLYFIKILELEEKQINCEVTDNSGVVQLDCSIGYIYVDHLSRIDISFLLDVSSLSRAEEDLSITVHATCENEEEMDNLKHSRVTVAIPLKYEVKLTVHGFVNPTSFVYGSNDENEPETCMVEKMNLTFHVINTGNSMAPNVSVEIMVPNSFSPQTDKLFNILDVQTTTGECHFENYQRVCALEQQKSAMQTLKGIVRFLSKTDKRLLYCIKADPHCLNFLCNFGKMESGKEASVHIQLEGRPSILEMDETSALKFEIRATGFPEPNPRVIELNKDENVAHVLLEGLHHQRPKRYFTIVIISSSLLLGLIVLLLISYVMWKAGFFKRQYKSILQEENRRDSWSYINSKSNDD
The term inhibition denotes the relative decrease from the control value, in per cent. `CCOC(=O)Nc1ccc(NC(=O)OCC)cc1`: the inhibition is 10.4%.
To `O=C(NC(=S)Nc1ccccc1C(=O)O)c1ccc(-c2ccc(Br)cc2)o1` belongs -8.29%; to `Cc1cc(C)c(C#N)c(SCC(=O)NN2CC(=O)N(c3ccccc3F)CC2=O)n1`, 13.8%.
Take `CCC(C)(C)NC(=O)C(c1cccc(OC)c1OC)N(CC(C)C)C(=O)CCC(=O)Nc1cc(C)on1` (stereo not drawn): the inhibition was 1.27%.
As for `CCOC(=O)c1ccc(NC(=O)c2ccc(NC(=O)C3CCCO3)cc2)cc1` (stereo not drawn), the inhibition is 6.76%.
Take `CN1CCN(CC(=O)Nc2cccc([N+](=O)[O-])c2)CC1`: the inhibition is -3.14%.
As to `Cc1cc(C(=O)NNS(=O)(=O)c2ccccc2C(F)(F)F)nn1C(C)(C)C`, the inhibition is 2.36%.
`Cc1[nH]c2ccccc2c1SCC(=O)Nc1nccs1`: the inhibition was 4.64%.
Consider `CCNC(=S)NNC(=O)Cc1ccccc1`, for which the inhibition is 94.9% (active).
`COc1cccc(CCNC(=O)c2cccc(NC(=O)C3=C(C)OCCS3)c2)c1`: the inhibition is 4.07%.
Next, `COC(=O)[C@@H]1C[C@H]2CC[C@H](O)C[C@H]2N1Cc1ccc(N2CCN(C)CC2)cc1`: -1.75%; `Cc1nnc(SCC(=O)Nn2cnnc2)s1`: -1.38%.
Next, `COC(=O)c1cc(NS(=O)(=O)c2ccc3c(c2)c(=O)n(C)c(=O)n3C)cc(C(=O)OC)c1`: -0.04%; `CCOC(=O)c1ccc(N2C(=O)CC(N3CCC(C(=O)OCC)CC3)C2=O)cc1` (stereo not drawn): 24.6%.
For `Cc1ccc(NC(=O)Nc2cccnc2)cc1`, the inhibition was 2.64%.
As for `CS(=O)(=O)n1nc(-c2ccco2)nc1N`, the inhibition was 15.3%.
As to `Cc1cc(NC(=O)COC(=O)/C=C/c2ccc(C)o2)no1`, the inhibition was 4.12%.
Next, `Cc1nn(CC(=O)Nc2ccc(N(C)C)cc2)c(C)c1[N+](=O)[O-]`: -13.4%; `O=C(CN(C(=O)c1nsc(Cl)c1Cl)c1cccc(F)c1)NC1CCCC1`: 5.34%; `COCCN1C(=O)C(=O)/C(=C(/O)c2ccc(S(=O)(=O)N3CCCCC3)cc2)C1c1ccc(OC)c(OC)c1` (stereo not drawn): -2.1%.
To `Cc1ccc(N(CC(O)CN2CCCC2)S(=O)(=O)c2ccccc2)cc1` (stereo not drawn) belongs 4.52%; to `COc1ccccc1NC(=O)c1cc(Cl)nnc1Cl`, 50.6% (active).
On to `O=C(COC(=O)c1ccco1)NCc1ccc(Cl)cc1`, for which the inhibition is 5.08%.
As to `COc1cccc(C2=CC(=O)C[C@H](c3ccc(F)cc3)C2)c1OC`, the inhibition is 0%.
In the case of `COc1cc(OC)cc(C(=O)NCC(=O)N2CCCCCCC2)c1`, the inhibition is 2.18%.
As for `CCOCCCN(C(=O)Cn1nnc(-c2ccc(OC)c(OC)c2)n1)C(CC)C(=O)NC1CCCC1` (stereo not drawn), the inhibition is 4.18%.
In the case of `Cc1ccc(/C=C/C(=O)OCC(=O)NCc2ccc(Cl)cc2)o1`, the inhibition was 50.7% (active).
For `Cc1cc(C(=O)NNC(=S)NC(C)c2ccccc2)cs1` (stereo not drawn), the inhibition is 6.13%.
For the compound `COc1cccc(NC(=O)N2C3CCCC2CC(NC(C)=O)C3)c1` (stereo not drawn), the inhibition was 9.9%.
On to `CSc1nc(-c2ccco2)nn1C(=O)CCc1ccccc1`, for which the inhibition is 54% (active).
`O=C(Nn1c(SCc2ccc([N+](=O)[O-])cc2)nc2ccccc2c1=O)c1ccc(F)cc1`: the inhibition was -2.25%.
Take `O=C(O)CC(Cc1ccccc1)C(=O)Nc1ccc([N+](=O)[O-])cc1` (stereo not drawn): the inhibition is -9.76%.
In the case of `COc1ccc(Nc2cc(Sc3ccc(OC)cc3)ncn2)cc1`, the inhibition is 4.33%.
As to `CCCCn1c(N)c(N(CCC(C)C)C(=O)COC(=O)c2cccnc2OCC)c(=O)[nH]c1=O`, the inhibition was -4.24%.
To `COc1ccccc1CNC(=O)Cn1cc2c(n1)CCCC2` belongs -20.9%; to `CCc1ccc2c(c1)C1(NN=C(c3ccccc3)S1)C(=O)N2` (stereo not drawn), 92.2% (active); to `Cc1ccccc1OC(=O)Cn1c(C(F)(F)F)nc2ccccc21`, 7.11%.
Regarding `CC1CC(C)CN(S(=O)(=O)c2cccc(C(=O)N3C(=O)c4cccc(N)c4C3=O)c2)C1` (stereo not drawn), the inhibition is 3.91%.
As for `Cc1cccc(OCCCC(=O)Nc2ccc(S(=O)(=O)N3CCCC3)cc2)c1`, the inhibition was 6.35%.
Consider `Cc1cc(C)cc(C(=O)NCC(=O)OCC(=O)N2CCCCC2)c1`, for which the inhibition is 51.9% (active).
`O=C(C1CCCO1)N1CCN(C(=S)NC2CC2)CC1` (stereo not drawn): the inhibition is 8.17%.
Turning to `O=C(c1cccnc1)N1CCN(S(=O)(=O)c2cccs2)CC1`, the inhibition is 0.7%.
Regarding `COCCNC(=O)Cn1cc2c(n1)CCCCC2`, the inhibition is 54.5% (active).
Turning to `O=C(CN1C(=O)NC2(CCCCC2)C1=O)NCCc1c[nH]c2ccccc12`, the inhibition is 4.17%.
On to `O=C(Cn1c(NCCO)nc2ccccc21)c1ccc(Cl)cc1Cl`, for which the inhibition was 62.2% (active).
As to `Cc1cccc(NC(=O)NC2(C)CCS(=O)(=O)C2)c1` (stereo not drawn), the inhibition was 7.4%.
Consider `Cc1cnc(NC(=O)CSc2nnc(C)s2)s1`, for which the inhibition was 58.3% (active).
Next, `CN(c1ccccc1)S(=O)(=O)c1ccc(Cl)c(C(=O)OCC(=O)NCc2ccco2)c1`: 17.3%; `Cc1cc(C(=O)OCC(=O)Nc2ccc(F)c(F)c2)c(C)o1`: 49.7% (active).
For `O=C(CN1CCSCC1)N/N=C/c1ccc(F)cc1`, the inhibition is -0.98%.
With `Cc1nn(Cc2ccc(F)cc2)c(C)c1NC(=O)c1cccnc1Cl`, the inhibition was 12.2%.
Next, `COc1ccc(-c2cc(C(=O)N3CCN(Cc4ccc5c(c4)OCO5)CC3)on2)cc1OC`: 4.54%; `O=C(NCc1nnc(SCC(=O)N2CCC(Cc3ccccc3)CC2)o1)c1ccco1`: -6.21%; `N#C/C(=C/c1ccc(Cl)cc1)NC(=O)c1ccccc1`: -2.66%.
In the case of `COCCCn1c(-c2cccs2)nc2nc3ccccc3nc21`, the inhibition is -3.42%.
In the case of `Cc1ccc(S(=O)(=O)N2CCN(C(=O)COC(=O)CNC(=O)c3ccc(C(C)(C)C)cc3)CC2)c(C)c1`, the inhibition is -0.38%.
In the case of `O=C(COc1ccccc1F)NNC(=O)c1ccc(N2CCCCC2)c([N+](=O)[O-])c1`, the inhibition is 19.2%.
Turning to `O=C(NCCc1c[nH]c2ccccc12)c1cccc(Br)c1`, the inhibition was 2.59%.
Next, `Cc1cc2cc3c(N)[nH]nc3nc2cc1C`: 10.6%; `Cc1ccc(S(=O)(=O)N(Cc2ccccc2)c2ccccn2)cc1[N+](=O)[O-]`: 6.28%.
Next, `Fc1cc(Br)ccc1NC(=S)Nc1cccnc1`: 12.9%; `Cc1nc(NC(=O)C2CCCCC2)sc1C`: 3.52%; `CC1(C)CC(=O)C(N=Nc2c(F)cccc2F)=C(O)C1`: 6.6%.
On to `CCOC(=O)N1CCC(c2cc(=O)n(-c3ccccc3)[nH]2)CC1`, for which the inhibition is -1.65%.
Regarding `CNC1(c2nnnn2-c2c(C)cccc2C)CCOC(C)(C)C1` (stereo not drawn), the inhibition was -0.18%.
On to `Cc1ccc(C)c(N2CCN(C(=O)CCc3nc4ccccc4[nH]3)CC2)c1`, for which the inhibition is 8.4%.
For `COC(=O)N/N=C/c1ccc(-c2ccc(Cl)c(Cl)c2)o1`, the inhibition is 12.9%.
For the compound `O=C(CSc1ncnc2sccc12)NC1CCS(=O)(=O)C1` (stereo not drawn), the inhibition is 6.26%.
With `CC1=C(C(N)=O)C(c2ccc(F)cc2)n2nc(CCCO)nc2N1` (stereo not drawn), the inhibition is -3.48%.
Take `O=C(COc1ccc(S(=O)(=O)NCCc2ccccc2)cc1)N1CCCC1`: the inhibition is 3.9%.
As to `CC(=O)N1CCc2cc(S(=O)(=O)NC3CCCCC3)ccc21`, the inhibition was -5.2%.
With `COc1ccccc1N1CCN(c2ncnc3sc(C)c(-c4ccccc4)c23)CC1`, the inhibition is -10.6%.
In the case of `Cc1ccc(-c2cc(N)on2)cc1`, the inhibition is 19.5%.
For the compound `NNC(=O)COc1ccc(C2SCCS2)cc1`, the inhibition was 54.2% (active).
On to `COc1cccc(N2CCN(C3CC(=O)N(c4ccc(Cl)cc4)C3=O)CC2)c1` (stereo not drawn), for which the inhibition was 94.7% (active).
For `Cc1ccc(NC(=O)OCCNC(=O)c2ccncc2)cc1`, the inhibition was -1.13%.
`Cn1c(=O)c2c(nc(N/N=C/c3cccs3)n2Cc2ccc(Br)cc2)n(C)c1=O`: the inhibition is 7.63%.
On to `O=S(=O)(O)c1nc2ccccc2n1Cc1ccc(Cl)cc1Cl`, for which the inhibition was 16.4%.
Turning to `Cc1cc(C(=O)OCC(=O)Nc2ccccc2Cl)c(C)o1`, the inhibition is -2.15%.
Next, `CSCc1cc(N(C)C)nc(SCc2ccc(Cl)cc2Cl)n1`: -0.25%; `Cc1cc(C)n(CC(O)CN(c2ccccc2)S(=O)(=O)c2ccc3ccccc3c2)n1` (stereo not drawn): 50.2% (active); `COc1ccccc1NC(=O)c1cc(Cl)nc2ccccc12`: 7.01%.
With `COc1ccc(C2C(C#N)=C(N)Oc3n[nH]c(C)c32)cc1CN1CCN(c2ccc(F)cc2)CC1` (stereo not drawn), the inhibition is 5.55%.
Take `CN(C(=O)COC(=O)Cn1cnc2c1c(=O)n(C)c(=O)n2C)C1(C#N)CCCCC1`: the inhibition is 0%.
Next, `CC(C)(C)NC(=O)NC(=O)COC(=O)Cn1c(C(F)(F)F)nc2ccccc21`: 60.1% (active).
As for `Cc1cccc(N(CC(O)CN(C)C)S(=O)(=O)c2ccccc2)c1` (stereo not drawn), the inhibition was 2.19%.
With `O=C(CN1CCOCC1)Nc1cccc([N+](=O)[O-])c1`, the inhibition was -3.87%.
`Cc1c(NC(=O)c2c([N+](=O)[O-])cnn2C)c(=O)n(-c2ccccc2)n1C`: the inhibition is 17.6%.
In the case of `COC(=O)[C@@H]1C[C@@]2(O)[C@@H](O)[C@@H](O)[C@@H](O)C[C@H]2N1Cc1ccc(C)s1`, the inhibition was 23.4%.
Turning to `Cc1ccc(OCC(=O)NNC(=S)NCc2ccccc2)cc1`, the inhibition is -4.04%.
On to `CCN(CC(=O)NCc1ccc(Cl)cc1)C(=O)CSc1ccccc1`, for which the inhibition was -3.34%.
In the case of `CCCNS(=O)(=O)c1ccc2c(c1)CCCN2C(C)=O`, the inhibition was 9.08%.
Turning to `Cc1sc2ncnc(Sc3nc4ccccc4s3)c2c1C`, the inhibition was 8.09%.

The record behind these values is PubChem BioAssay AID2557 (NMMLSC, 2010).
